Data from PubChem BioAssay (NCI).
Compounds without any hit were thinned out: in the full panel of roughly 83,000, 20% have a hit.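 Cell lines were cultured in 96-well plates, exposed to a single compound concentration, and assessed for percent growth 48 hours later.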 Unmarked numbers belong to inactive results. Activity calls are given as the source filed them. How the source made its calls: active means growth percent below 10; inactive means the rest.

tested on: NCI-H23 lung; test: NCI-60 one-dose screen, 48 h (100 = growth as untreated, 0 = no growth, -100 = all killed); conditions: 10 µM unless noted

In the case of N#CSc1c[nH]c2cccc(/C=C/C(=O)/C=C(O)/C=C/c3cccc4[nH]cc(SC#N)c34)c12, the growth is reported as -36.8% (active).

Compared with COCCn1cc(-c2csc(-c3c[nH]c4ccc(Br)cc34)n2)c2cccnc21, CNC(=O)c1cc(Oc2ccc3c(c2)sc2nc(-c4ccc(OC)cc4)cn23)ccn1 is higher in growth: 32.3% for the first, 41.2% for the second.

First: N#CC1CCc2c(c(-c3ccc4nc(N)sc4c3)nc3ccc4[nH]ncc4c23)C1 (stereo not given)
Second: Cc1ccc2nc(NC(=O)CSc3nc(-c4ccccc4)c(C#N)c4nnnn34)sc2c1
The growth of the first is lower: 36.9% for the first, 103% for the second.

Compared with NS(=O)(=O)c1ccc(-c2cc(-c3nnc(SCC(=O)Nc4ccc(C(=O)/C=C/c5ccc(Cl)cc5)cc4)n3-c3ccccc3)c3ccccc3n2)cc1, O=C(/C=C/c1ccccc1)c1ccc(Nc2nc(Nc3ccc(F)cc3)nc(Nc3ccc(Cl)cc3)n2)cc1 is lower in growth: 102% for the first, 83.9% for the second.

Going from O=C(Nc1cc(Cl)ccc1O)c1cccc(Nc2ccnc(C(F)(F)F)c2)c1 to O=c1nc(-c2ccccc2)c2cc(-c3ccc(C(F)(F)F)nc3)ccc2[nH]1, the growth rises from 11.6% to 89.5%.

First: CC/C(Cc1ccccc1)=C(\c1ccc(OCCCN(C)C)cc1)c1ccc(OC(=O)NCc2ccccc2)cc1
Second: CN(C)S(=O)(=O)Oc1ccc(-c2sc3cc(OS(=O)(=O)N(C)C)ccc3c2C(=O)c2ccc(OCCN3CCCCC3)cc2)cc1
The growth of the first is higher: 92.9% for the first, 74.4% for the second.

First: Clc1c(Cl)[n+](Cc2ccc3ccccc3c2)cn1Cc1ccc2ccccc2c1
Second: COc1ccc(Cn2cc3c(c2-c2ccccc2)CCc2cnoc2-3)cc1
The growth of the first is higher: 32.8% for the first, 27.2% for the second.

Compared with CSC(SC)=C(C#N)c1nc2ccccc2s1, Cc1nc2sc(C(=O)Nc3cccc(Br)c3C)c(N)c2cc1C(O)c1ccccc1 (stereo not given) is lower in growth: 58.3% for the first, 18.5% for the second.

First: O=C(CN1CCCCCC1)Nc1nc2ccc(NCc3ccc(Cl)cc3)cc2s1
Second: CC1=C(C(=O)Nc2nc(-c3ccc(Cl)cc3)cs2)[C@H](c2ccc(O)cc2)NC(=O)N1
The growth of the first is lower: 97.3% for the first, 101% for the second.

Going from CCC1S/C(=N\N=C(\C)c2cc3cc(Cl)ccc3o2)N(c2ccccc2)C1=O (stereo not given) to N=C(N)c1ccc(-c2ccc(-c3cc(Cl)cc(Cl)c3)s2)nc1, the growth falls from 90.7% to 75.5%.

First: Cc1ccc(C)c(/C=C2\CN(C(=O)OC(C)(C)C)C/C(=C\c3cc(C)ccc3C)C2=O)c1
Second: Cn1c(=O)c2[nH]c(SCC(=O)Nc3ccc(C(=O)/C=C/c4ccccc4Cl)cc3)nc2n(C)c1=O
The growth of the first is lower: 49.7% for the first, 98.1% for the second.

Going from COc1ccc(-c2n[nH]c(=O)c3nc(NC(=S)Nc4ccc(Oc5ccccc5)cc4)sc23)cc1 to COc1ccc(Oc2nc(Nc3ccc(N4CCOCC4)cc3)ncc2NC(=O)Nc2cc(OC)cc(OC)c2)cc1, the growth falls from 99.7% to 33.2%.

First: O=C1/C(=C\c2ccccn2)c2ccccc2N1c1c(Cl)cccc1Cl
Second: O=C(Cn1nnc2ccccc21)N/N=C/c1c[nH]c2ccccc12
The growth of the first is lower: 13% for the first, 71% for the second.

Going from Cc1ncc(C(=O)Nc2ccc(CN3CCN(C)CC3)c(C(F)(F)F)c2)cc1C#Cc1cnc(N)c2ncccc12 to C#CCOc1cccc(-c2ncnc3cc(NC(=O)C=C)ccc23)c1, the growth rises from 38.4% to 69%.

Compared with O=C1Nc2c(C(=O)O)cccc2/C1=N/c1n[nH]c(=S)s1, COc1ccc2c(c1)/C(=N/c1n[nH]c(=S)s1)C(=O)N2 is higher in growth: 87.8% for the first, 93% for the second.

First: COC(=O)c1ccc(NC(=O)Nc2ccc(C(=O)OC)cc2)cc1
Second: COc1cc(/C=N/Nc2ccc(Br)cc2)cc(OC)c1OC
The growth of the first is higher: 113% for the first, 75.8% for the second.

Compared with COc1ccc(/C=C/C(c2cc(OC)c(OC)c(OC)c2)n2ccnc2)cc1O (stereo not given), COc1ccc(-c2ccc(-c3ccc(C(=N)N)nc3)s2)cc1Cl is lower in growth: 55.7% for the first, 41.2% for the second.

First: C=C1C(=O)O[C@H]2[C@H]1CC/C(COC(=O)/C=C/C(=O)OC/C1=C/CC[C@@]3(C)O[C@H]3[C@H]3OC(=O)C(=C)[C@@H]3CC1)=C\CC[C@@]1(C)O[C@@H]21
Second: O=c1ccc(=O)n(-c2nc(-c3ccc([N+](=O)[O-])cc3)cs2)[nH]1
The growth of the first is higher: 94.1% for the first, 90.7% for the second.

Going from CCCCCCCCCCCCCCCCCC1=NC(C)(C)CN1CC(C)O (stereo not given) to CCCCNc1cc(-c2cn[nH]c2-c2cc(C)cc(OC)c2)nc(-c2cccnc2)n1, the growth rises from 84.8% to 101%.

Going from O=S(=O)(NCCCNc1nccc(-c2c(-c3cccc(F)c3)nc3occn23)n1)c1ccc(F)cc1 to CC(C)(C)n1cc(-c2ccnc(NCCCNS(=O)(=O)c3ccc(C(F)(F)F)cc3)c2)c(-c2cccc(F)c2)n1, the growth falls from 84.4% to 82%.

Molecule Cc1ccc(-c2nc(N3CCNCC3)c3oc(-c4ccc(C)cc4)nc3n2)cc1 has a growth of 75.6%.
